According to PubChem BioAssay (Tox21):
Inconclusive results are not listed. Active and inactive are the calls of the source. Unless noted, the call rests on the fitted dose curve; in most records, active means well fitted curve in the direction sought with a large enough effect in the repeat runs; inconclusive means weak or mixed curves; inactive means no such curve, though single readings can be large; an effect the other way counts as inactive or inconclusive.

Legend:
[1] = A CellTox Green Cytotoxicity Assay to monitor cytotoxicity in HepG2 cells - 8 hour (AID 1224890); further: nearly all actives have a fitted effect of over 45% in size
In short: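 Real-time, homogeneous cytotoxicity readout: dead-cell DNA staining by CellTox Green in HepG2 monolayers, fluorescence measured at timed intervals up to 40 h of continuous compound exposure.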

[2] = qHTS assay to identify small molecule antagonists of the estrogen receptor alpha (ER-alpha) signaling pathway using the BG1 cell line in the presence of 0.1 nM 17-beta-estradiol - cell viability counter screen (AID 1259241); further: nearly all actives have a fitted effect of over 40% in size
In short: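 Cytotoxicity counter-screen: live-cell protease activity measured by fluorescence (30 min reagent step) in the same wells. Cells were VM7Luc4E2 with endogenous ER-alpha and ERE-driven luciferase, treated 22 hr at 37C alongside 0.1 nM 17beta-estradiol final.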

[3] = qHTS assay to identify small molecule antagonists of the androgen receptor (AR) signaling pathway using the MDA cell line in the presence of 0.5 nM R1881 - cell viability counter screen (AID 1259242); further: nearly all actives have a fitted effect of over 45% in size
In short: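 Cytotoxicity toward MDA-kb2 cells is measured by CellTiter-Fluor live-cell protease fluorescence after 16 hr compound exposure at 37C in the presence of 0.5 nM R1881 stimulator.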

[4] = qHTS assay to identify small molecule HDAC inhibitors (AID 1259364); further: top concentration of the series differs between compounds; nearly all actives have a fitted effect of over 45% in size
In short: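 Homogeneous cell-based luminescent assay of endogenous class I/II HDAC activity; HCT-116 cells, 2 h compound exposure, 30 min HDAC-Glo development at RT.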

[5] = qHTS assay to identify small molecule agonists of the sonic hedgehog signaling (Shh) pathway - cell viability counter screen (AID 1259366); further: nearly all actives have a fitted effect of over 50% in size
In short: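 Cytotoxicity counter screen: CellTiter-Fluor reagent added after 23 h compound exposure, then 1 h at 37C and fluorescence read. Cells were 3T3 Gli1-Luc, seeded 2,000 per well and dosed 4 h post-plating.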

[6] = qHTS assay to identify small molecule antagonists of the sonic hedgehog signaling (Shh) pathway - cell viability counter screen (AID 1259367); further: nearly all actives have a fitted effect of over 55% in size
In short: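 NIH/3T3-derived Gli1-Luc reporter cells, 2,000/well, plated 4 hr before compound addition, then stimulated with conditioned medium for 24 hr at 37C. Viability measured in the same wells by CellTiter-Fluor fluorescence, reagent added at 23 hr for 1 hr.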

[7] = qHTS assay to identify small molecule HDAC inhibitors - cell viability counter screen (AID 1259365); further: series mostly up to about 92 µM; nearly all actives have a fitted effect of over 50% in size
In short: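 CellTiter-Glo luminescence (30 min, room temperature) reported viability after a 2 h compound exposure at 37 C. Cells: wild-type HCT-116, 1,500 per well, seeded the night before.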

[8] = target: Androgen receptor (Homo sapiens) (UniProt P10275); assay: qHTS assay to identify small molecule antagonists of the androgen receptor (AR) signaling pathway using the MDA cell line in the presence of 0.5 nM R1881 (AID 1259243); further: nearly all actives have a fitted effect of over 50% in size
Chain of Androgen receptor (Homo sapiens) (P10275 whole entry, looked up): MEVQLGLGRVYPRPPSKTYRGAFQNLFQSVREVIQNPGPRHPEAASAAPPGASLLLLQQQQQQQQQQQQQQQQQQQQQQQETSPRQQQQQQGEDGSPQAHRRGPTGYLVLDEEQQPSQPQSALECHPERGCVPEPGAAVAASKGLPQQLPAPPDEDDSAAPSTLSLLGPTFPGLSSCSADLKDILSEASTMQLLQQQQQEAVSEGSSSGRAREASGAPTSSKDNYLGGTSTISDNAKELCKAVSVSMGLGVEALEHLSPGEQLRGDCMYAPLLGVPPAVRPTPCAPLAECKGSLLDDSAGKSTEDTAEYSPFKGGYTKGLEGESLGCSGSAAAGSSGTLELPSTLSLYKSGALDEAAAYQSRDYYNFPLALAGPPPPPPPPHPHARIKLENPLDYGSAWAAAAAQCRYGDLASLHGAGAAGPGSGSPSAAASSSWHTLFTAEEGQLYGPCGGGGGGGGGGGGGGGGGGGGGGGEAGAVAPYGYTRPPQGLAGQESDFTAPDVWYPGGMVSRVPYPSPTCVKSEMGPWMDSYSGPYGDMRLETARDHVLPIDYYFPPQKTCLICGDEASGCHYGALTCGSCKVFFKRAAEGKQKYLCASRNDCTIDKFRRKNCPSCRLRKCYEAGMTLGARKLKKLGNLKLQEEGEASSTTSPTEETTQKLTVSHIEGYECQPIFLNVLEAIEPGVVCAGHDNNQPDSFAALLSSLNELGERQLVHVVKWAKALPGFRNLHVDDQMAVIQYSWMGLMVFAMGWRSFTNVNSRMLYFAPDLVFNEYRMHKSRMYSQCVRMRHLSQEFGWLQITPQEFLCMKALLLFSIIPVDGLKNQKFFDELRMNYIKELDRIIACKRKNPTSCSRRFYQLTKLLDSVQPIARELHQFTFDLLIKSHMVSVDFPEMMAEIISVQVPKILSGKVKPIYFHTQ
In short: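 Steps: seed MDA-kb2 cells, incubate 5 hr at 37C; pin-transfer compounds in DMSO; add R1881 to 0.5 nM final; incubate 16 hr; add ONE-Glo, wait 30 min at room temperature; read luminescence.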

[9] = target: Estrogen receptor (Homo sapiens) (UniProt P03372); assay: qHTS assay to identify small molecule antagonists of the estrogen receptor alpha (ER-alpha) signaling pathway using the BG1 cell line in the presence of 0.1 nM 17-beta-estradiol (AID 1259244); further: nearly all actives have a fitted effect of over 50% in size
Chain of Estrogen receptor (Homo sapiens) (P03372 whole entry, looked up): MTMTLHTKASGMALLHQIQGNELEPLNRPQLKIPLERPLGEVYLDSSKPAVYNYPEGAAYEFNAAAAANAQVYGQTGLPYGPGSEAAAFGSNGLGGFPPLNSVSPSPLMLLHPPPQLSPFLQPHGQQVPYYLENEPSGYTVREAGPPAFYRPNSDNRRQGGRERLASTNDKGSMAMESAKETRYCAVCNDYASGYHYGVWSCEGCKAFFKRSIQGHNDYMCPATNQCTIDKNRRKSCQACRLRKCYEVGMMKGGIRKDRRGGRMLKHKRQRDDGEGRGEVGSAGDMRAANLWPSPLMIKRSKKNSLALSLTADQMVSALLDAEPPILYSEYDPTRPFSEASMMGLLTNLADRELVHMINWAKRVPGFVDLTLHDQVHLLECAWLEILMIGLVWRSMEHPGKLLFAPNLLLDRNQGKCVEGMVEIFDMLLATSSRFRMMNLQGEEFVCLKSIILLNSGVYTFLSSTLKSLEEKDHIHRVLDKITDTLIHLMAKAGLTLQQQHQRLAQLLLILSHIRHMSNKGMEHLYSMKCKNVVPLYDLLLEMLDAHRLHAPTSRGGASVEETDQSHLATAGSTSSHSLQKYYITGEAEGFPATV
In short: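 After 5 days in hormone-depleted medium (charcoal-stripped serum, no phenol red), VM7Luc4E2 cells were seeded, incubated 24 h, then co-treated with compound and 0.1 nM (final) estradiol for 22 h before luminescence detection.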

[10] = qHTS assay to identify small molecule phospholipidosis (PLD) inducers (AID 1259344; active means well fitted curve in the direction sought with a large enough effect; an effect the other way counts as inactive or inconclusive)
In short: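 HepG2 cells, 900/well, treated with compound plus LipidTOX Red for 24 h at 37 C; amiodarone positive and DMSO negative controls. Fixed with paraformaldehyde/Hoechst, then high-content imaging scored LipidTOX pit count and integrated intensity per well and per cell.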
On the % scale 0 is the no-effect control and ±100 the full control effect.

COC(=O)c1ccc(C)cc1C1=NC(C)(C(C)C)C(=O)N1 (stereo not given)
inactive: Potency [1] | outcome [2] | Potency [3] | Potency [4] | Potency [5] | Potency [6]

O=C1CCCC(=O)C1
inactive: Potency [1] | outcome [2] | Potency [3] | Potency [4] | outcome [7] | Potency [5] | Potency [6]

Cn1c(N)c(N=O)c(=O)n(C)c1=O
inactive: Potency [1] | outcome [2] | Potency [3] | Potency [4] | outcome [7] | Potency [5] | Potency [6]

CCCCNC(=O)NCCCC
inactive: Potency [1] | Potency [3] | Potency [8] | outcome [9] | Potency [4] | outcome [7] | Potency [5] | Potency [6]

CCOC(=O)c1c(C)n(C)c2ccc(O)cc12
inactive: Potency [1] | Potency [3] | Potency [8] | Potency [10] | Potency [4] | Potency [6]

COC(=O)CCSCCC(=O)OC
inactive: Potency [1] | outcome [2] | Potency [3] | Potency [4] | outcome [7] | Potency [5] | Potency [6]

CCOC(=O)[C@H](CCc1ccccc1)N[C@@H](C)C(=O)N1[C@H](C(=O)O)C[C@@H]2CCC[C@@H]21
inactive: Potency [1] | Potency [3] | outcome [9] | Potency [10] | Potency [4] | outcome [7] | Potency [5] | Potency [6]

CCCCOCCOCCOCCCC
inactive: Potency [1] | outcome [2] | Potency [3] | outcome [7] | Potency [5] | Potency [6]

CC(C)NCC(O)c1ccc(NS(C)(=O)=O)cc1 (stereo not given)
inactive: Potency [1] | outcome [2] | Potency [3] | Potency [10] | Potency [5] | Potency [6]

NS(=O)(=O)c1ccccc1Cl
inactive: Potency [1] | outcome [2] | Potency [3] | outcome [7] | Potency [5] | Potency [6]

N=C(N)c1ccc(OCCCOc2ccc(C(=N)N)cc2)cc1
inactive: Potency [1] | Potency [3] | outcome [9] | PLD induction [10] -2.77% [at 0.306 µM] | Potency [4] | outcome [7] | Potency [5] | Potency [6]

CC(C)NCCCC1(C(N)=O)c2ccccc2-c2ccccc21
inactive: Potency [1] | Potency [3] | outcome [9] | Potency [4] | outcome [7] | Potency [5] | Potency [6]

O=C(O)c1ccccc1OP(=O)(O)O
inactive: Potency [1] | Potency [3] | outcome [9] | Potency [10] | Potency [4] | Potency [5] | Potency [6]

CCCCCCCCCCCC
inactive: Potency [1] | Potency [3] | outcome [7] | Potency [6]

O=Cc1cccc([N+](=O)[O-])c1
inactive: Potency [1] | Potency [3] | outcome [9] | Potency [4] | outcome [7] | Potency [5] | Potency [6]

CCCc1cc(C(N)=S)ccn1
inactive: Potency [1] | Potency [3] | outcome [9] | Potency [10] | outcome [7] | Potency [5] | Potency [6]

CCC(C)S (stereo not given)
inactive: cytotoxicity increase [1] -0.336% [at 2.72 µM] | viability change, negative = cytotoxic [3] 1.28% [at 3.26 µM] | viability change, negative = cytotoxic [5] 3.35% [at 3.27 µM] | viability change, negative = cytotoxic [6] 3.76% [at 3.27 µM]

O=C(c1ccccc1)C1CCCCC1
inactive: outcome [2] | Potency [3] | Potency [8] | outcome [9] | Potency [4] | Potency [6]

CCc1ccc(O)c(OC)c1
inactive: Potency [1] | Potency [3] | outcome [7] | Potency [5] | Potency [6]

CCC(=O)OC(C)c1ccccc1 (stereo not given)
inactive: Potency [1] | Potency [3] | outcome [9] | Potency [4] | outcome [7] | Potency [5] | Potency [6]

Nc1nc2c(ncn2COC(CO)CO)c(=O)[nH]1
inactive: Potency [1] | Potency [3] | outcome [9] | Potency [10] | Potency [4] | outcome [7] | Potency [5] | Potency [6]

CC[N+](C)(C)c1cccc(O)c1
inactive: Potency [1] | Potency [3] | Potency [10] | Potency [4] | outcome [7] | Potency [5] | Potency [6]

OCCCC1CCCCC1
inactive: Potency [1] | Potency [3] | outcome [9] | outcome [7] | Potency [5] | Potency [6]
